Values without a mark were called inactive. The source made the active and inactive calls.

The assay is described as follows: plasmodial surface anion channel blockers, osmotic lysis – cell-based, P. falciparum Indochina, OD700, 1 h, primary screen (AID 1154). The note with it: P. falciparum Indochina infected RBC osmotic lysis, higher = more signal, called active from +8 up or from −8 down.
As to `C=C(/C(=C/C[C@H](OC(=O)c1ccncc1)c1ccc(CO)o1)c1cc(C(=O)OC)ccc1OC)C(C)C`, the z-score was 3.3.
Next, `COC(=O)[C@@]1(Cc2ccccc2)[C@H]2c3cc(C(=O)N(C)C)n(CCN4CNCC4=O)c3C[C@H]2CN1C(=O)c1ccccc1`: 0.274; `O=C1O[C@H](c2ccccc2)[C@H](c2ccccc2)N2[C@H]1[C@@H](C(=O)Nc1nc3ccccc3s1)[C@]1(C(=O)Nc3ccc(C#CC4(O)CCCCCC4)cc31)[C@H]2c1ccccc1OCCO`: 2.83; `CCOC(=O)C[C@H]1[C@H](OC(=O)c2ccccc2-c2ccccc2)[C@@H](NC(=O)C2CCCCC2)c2cc(OCCCO)ccc2N1C(=O)Cc1ccc(OC)cc1`: 1.1.
Next, `CN(C)CCCNC(=O)[C@@]1(C)c2ccccc2C(=O)N(Cc2ccccc2)[C@H]1c1ccc(CO)cc1`: 2.17; `NC(=O)N1C(=O)C2C(C1=O)C1C=C(CCCO)C2C(c2cccs2)N1Cc1cccc(OC(F)(F)F)c1` (configuration not stated): 8.85 (active); `COc1ccc(NC(=O)O[C@H]2[C@H](OC(=O)Nc3ccccc3)[C@@H](OC(=O)Nc3ccccc3)[C@@H](OC)O[C@@H]2CO)cc1`: 4.49.

Source of the values: PubChem BioAssay.
